Bioassay records (PubChem BioAssay)
PostGolgi ctrl: growth inhibition of yeast control strain, primary screen, counter-screen for post-Golgi transport modulator project; efflux-deficient yeast background strain, growth absorbance A615, 16 h; inhibition, % at 10 µM; 98,000 tested, 5% active
S1P2 ag: S1P2 receptor agonists, primary screen, cell-based; Sphingosine 1-phosphate receptor 2 (Homo sapiens), O95136; S1P2-expressing cell line, agonist reporter read-out; activation, % at 4.5 µM; 97,000 tested, 0.46% active; AID 729, 2007; in the data active = activation above about 16%
GALR2 ag: GALR2 receptor agonists, primary screen, cell-based; AID 803, 2007; GALR2-expressing cells, agonist activation read-out; 140,000 tested, 0.48% active; activation, % (no concentration beside the values); in the data active = activation above about 5%, passing the limit was not always enough
Target sequence (O43603 whole entry, looked up): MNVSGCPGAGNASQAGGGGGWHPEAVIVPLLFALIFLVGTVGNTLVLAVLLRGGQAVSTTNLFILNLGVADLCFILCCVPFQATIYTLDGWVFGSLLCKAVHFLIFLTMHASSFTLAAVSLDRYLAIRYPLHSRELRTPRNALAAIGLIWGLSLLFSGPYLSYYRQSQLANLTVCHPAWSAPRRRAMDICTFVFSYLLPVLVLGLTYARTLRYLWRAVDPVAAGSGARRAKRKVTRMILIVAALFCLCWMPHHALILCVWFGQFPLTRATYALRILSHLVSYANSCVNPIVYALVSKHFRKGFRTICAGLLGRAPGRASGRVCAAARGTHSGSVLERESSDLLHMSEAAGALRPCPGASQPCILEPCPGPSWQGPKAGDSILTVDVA
GALR2 antag: GALR2 antagonists in receptor-expressing cells, primary screen | Galanin receptor type 2 (Homo sapiens), O43603 | antagonist mode | inhibition, % at 4 µM | 140,000 tested, 0.39% active | AID 828, 2007; in the data active = inhibition above about 27%;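 also: cells stimulated with galanin 1-16 at roughly its EC80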
S1P2 blocker: human S1P2 receptor antagonists, primary screen, cell-based | 97,000 tested, 0.21% active | cell-based S1P2 antagonist assay, inhibition at 5 uM | inhibition, % at 5 µM; in the data active = inhibition above about 45%;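 also: CRE beta-lactamase reporter cells expressing human S1P2 stimulated with S1P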
PostGolgi yeast: phenotypic screen on post-Golgi transport, primary screen. post-Golgi transport phenotypic cell assay. inhibition, % at 10 µM. 98,000 tested, 0.9% active. AID 739, 2007;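 also: yeast cells grown in 1536-well plates; yeast grown about 18 h at 30C before absorbance read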
Each line names hits and unclear results; the compound was inactive in the other large screens. Only a selection was taken, and hits are over-represented in it overall. Rule as the data show it, unless noted: active = inhibition above about 30%; inactive = the rest.

CCN(C(=O)CN1CCN(S(=O)(=O)c2cc(Cl)ccc2Cl)CC1)c1c(N)n(Cc2ccccc2)c(=O)[nH]c1=O	none (no result: PostGolgi ctrl, S1P2 ag, S1P2 blocker, PostGolgi yeast)
CN1C(=O)Cc2cc(S(=O)(=O)N3CCOCC3)ccc21	PostGolgi ctrl 51
COc1ccccc1CCn1c(N)c(C#N)c2nc3ccccc3nc21	S1P2 ag 16
O=C(Nc1ccccc1-c1nnc(SCc2ccc(Cl)cc2)o1)c1ccccc1	none
COc1ccc(NC(=O)Cc2coc3ccc4ccccc4c23)cc1S(=O)(=O)N1CCOCC1	none (no result: PostGolgi ctrl, S1P2 ag, S1P2 blocker, PostGolgi yeast)
CC1=C(C(=O)OC(C)C)C(c2cn(-c3ccccc3)nc2-c2cccs2)NC(=O)N1 (configuration not stated)	none (no result: PostGolgi ctrl, S1P2 ag, S1P2 blocker, PostGolgi yeast)
CC(SCC(=O)NC12CC3CC(CC(C3)C1)C2)C(=O)O (configuration not stated)	none (no result: PostGolgi ctrl, S1P2 ag, S1P2 blocker, PostGolgi yeast)
COc1ccc2cc(/C=N/NC(=O)CN(c3ccccc3)S(=O)(=O)c3ccccc3)c(Cl)nc2c1	GALR2 ag 6.5 (no result: PostGolgi ctrl, S1P2 ag, S1P2 blocker, PostGolgi yeast)
COc1ccc(C(NC(=O)c2ccccc2F)NC(=O)c2ccccc2F)cc1	none (no result: PostGolgi ctrl, S1P2 ag, S1P2 blocker, PostGolgi yeast)
Cc1nn2c(-n3ccnc3C)c3c(nc2c1-c1ccccc1)CCC3	none
Cc1ccc(C(=O)N/C(=C\c2cccs2)C(=O)NCCc2c[nH]c3ccccc23)cc1	none (no result: PostGolgi ctrl, S1P2 ag, S1P2 blocker, PostGolgi yeast)
Fc1ccc(-n2cc(-c3ccccc3)c3c(NN4CCOCC4)ncnc32)cc1	none (no result: PostGolgi ctrl, S1P2 ag, S1P2 blocker, PostGolgi yeast)
O=C(Cc1ccc(Cl)cc1)Nc1ccc(-c2nnc(-c3ccco3)o2)cc1	PostGolgi yeast 31
CCc1cccc(CC)c1NC(=O)CSc1nc2ccc(N3C(=O)C4C(C3=O)[C@H]3C=C[C@@H]4C3)cc2s1 (some centres not stated)	none (no result: PostGolgi ctrl, S1P2 ag, S1P2 blocker, PostGolgi yeast)
c1ccc(-c2ccccc2-c2nc(-c3cccnc3)no2)cc1	PostGolgi ctrl 34, PostGolgi yeast 38
Brc1ccc(CSc2nnc(-c3ccccn3)n2Cc2ccco2)cc1	PostGolgi ctrl 33
CCCCCn1c2nc3ccccc3nc2c2c(=O)n(CC(C)C)cnc21	none
COc1ccc(NC(=O)c2csc3c2CCCC3)cc1	none
COc1ccc(O)c(-c2cc(-c3cccc(Br)c3)n[nH]2)c1	PostGolgi ctrl 74.3, PostGolgi yeast 92.9
Cc1ccc(SC(C)C(=O)Nc2ccncc2)cc1 (configuration not stated)	PostGolgi ctrl 90, PostGolgi yeast 102
COc1ccc(S(=O)(=O)N2CCCC(C(=O)Nc3ccc(OC)c(OC)c3)C2)cc1 (configuration not stated)	PostGolgi ctrl 38.8
COc1ccc(-c2cc(-c3ccc(OC)c(OC)c3)n[nH]2)c(O)c1	none
O=C(Cn1c(O)c(/C=C2\C=Nc3ccc(Br)cc32)sc1=O)N1CCCC1	PostGolgi ctrl 37
Cc1cccc(-[n+]2c(C)cc(C)c3c(=O)[nH]c(=O)[nH]c32)c1	none (no result: PostGolgi ctrl, S1P2 ag, S1P2 blocker, PostGolgi yeast)
CCCn1c(-c2ccccc2)nc2c(=O)n(C)c(=O)[nH]c21	PostGolgi ctrl 35.8
CCc1ccc2[nH]c(=O)c(CN(CCN(C)C)C(=O)Nc3ccccc3OC)cc2c1	none
CCCCOC1(c2ccccc2)NC(=S)NN=C1c1ccccc1 (configuration not stated)	none
Cc1nn(-c2ccccc2)c(C)c1/C=N\N1CCN(c2ccc(Cl)cc2)CC1	PostGolgi ctrl 47, PostGolgi yeast 66
CCN1CCN(Cc2ccc(NC(=O)Nc3ccccc3Cl)cc2)CC1	none (no result: S1P2 ag, S1P2 blocker)
CCCC/C(C)=N/NC(=O)c1cn(-c2ccccc2)nc1-c1ccccc1	none (no result: PostGolgi ctrl, S1P2 ag, S1P2 blocker, PostGolgi yeast)
Cc1cc(C)c(NC(=O)CSc2ccc3nnc(CCNC(=O)c4ccccc4)n3n2)c(C)c1	none (no result: PostGolgi ctrl, S1P2 ag, S1P2 blocker, PostGolgi yeast)
Cc1ccc(-c2cc(-c3ccccc3C)[nH]n2)c(O)c1	none (no result: PostGolgi ctrl, PostGolgi yeast)
N#Cc1c2n(c3c(=O)n(Cc4ccc(Cl)cc4)cnc13)CCCCC2	PostGolgi ctrl 58
O=c1c(-c2nnc(SCc3ccc(Cl)cc3)o2)cccn1Cc1ccccc1	PostGolgi ctrl 61
CCn1c(CCC(=O)Nc2nc3c(s2)CCCC3)nc2cc(S(=O)(=O)N(C)C)ccc21	PostGolgi ctrl 33
CCCOC(=O)c1ccc(Oc2cn[nH]c2-c2ccc(OC)cc2O)cc1	PostGolgi ctrl 42.8
Clc1ccc(Cn2ncc3c(NCc4ccccc4)ncnc32)cc1	PostGolgi ctrl 41
COc1ccc2cc(C(c3nnnn3C3CCCC3)N3CCCCCC3)c3nnnn3c2c1 (configuration not stated)	none (no result: PostGolgi ctrl, PostGolgi yeast)
O=C(NCc1ccccn1)c1cccc(NS(=O)(=O)c2ccccc2F)c1	none (no result: PostGolgi ctrl, S1P2 ag, S1P2 blocker, PostGolgi yeast)
O=C(Cn1ncc(Cl)c(Cl)c1=O)c1ccc(Cl)cc1	none (no result: PostGolgi ctrl, PostGolgi yeast)
Cn1c(/C(C#N)=C(\O)CN2CCN(Cc3ccccc3)CC2)nc2ccccc21	none
O=C1CC(C(=O)Nc2ccccc2)N=C(N2CCCCC2)N1 (configuration not stated)	PostGolgi ctrl 31
COC(=O)c1ccc(Cc2ccc(C(=O)OC)o2)o1	PostGolgi ctrl 36
Cc1nn(C)cc1/C=C(/C#N)C(N)=O	none (no result: PostGolgi ctrl, S1P2 ag, S1P2 blocker, PostGolgi yeast)
CC1=CCC(COC(=O)Nc2ccccc2)CC1 (configuration not stated)	PostGolgi ctrl 31
CCCCNc1nc(N(C)c2ccccc2)nc(-n2ccnc2)n1	PostGolgi ctrl 69, PostGolgi yeast 96
O=C(Cn1c(=O)oc2ccccc21)N1CCN(c2ccccc2)CC1	PostGolgi ctrl 31
CS(=O)(=O)N(CC(O)CON=C1c2ccccc2-c2ccccc21)c1ccc(F)cc1 (configuration not stated)	none
Cc1cc(C)c(S(=O)(=O)Nc2ccc(O)cc2)cc1C	S1P2 ag 65
COCCNC(=O)c1onc(CSc2ccc(C(C)C)cc2)c1C(=O)O	none
NC(=O)c1ccc(NC(=O)C2CCCO2)cc1 (configuration not stated)	S1P2 ag 219
C#CCNC(=O)/C=C/c1ccc(OC)cc1	none (no result: PostGolgi ctrl, S1P2 ag, S1P2 blocker, PostGolgi yeast)
Nc1c(C(O)(C(F)(F)F)C(F)(F)F)ccc2ccccc12	none
O=C(CSc1nn(-c2ccccc2)c(=S)s1)NC1CCS(=O)(=O)C1 (configuration not stated)	none (no result: PostGolgi ctrl, S1P2 ag, S1P2 blocker, PostGolgi yeast)
Cc1ccc(-c2nn(CC(=O)NCCN3CCOCC3)c(=O)c3ccccc23)cc1	none
O=C(NCC(c1cccnc1)N1CCN(c2ccccc2)CC1)C1CCCCC1 (configuration not stated)	PostGolgi yeast 46
Nc1ccccc1-c1nnc(SCc2ccccc2Cl)[nH]c1=O	PostGolgi ctrl 37
O=C(NCCc1ccccn1)C(F)(F)C(F)(F)C(F)(F)C(F)(F)C(F)(F)C(F)(F)C(F)(F)C(F)F	none (no result: PostGolgi ctrl, S1P2 ag, S1P2 blocker, PostGolgi yeast)
Cc1ccc(O)c(-c2cc(-c3cccc(F)c3)n[nH]2)c1	PostGolgi ctrl 70.5
CCCc1nc(SCC(=O)N2CCC(Cc3ccccc3)CC2)c2c(=O)n(C)c(=O)n(C)c2n1	PostGolgi ctrl 38
COc1ccc(C)cc1-n1nnnc1SCc1cc(=O)n2cc(C)ccc2n1	none (no result: S1P2 ag, S1P2 blocker)
